This passage reports inhibition results from PubChem BioAssay AID1645855 (Buhrlage Lab, Dana-Farber Cancer Institute and Novartis …, 2021).

Hit rate of the full screen: of about 47,000 compounds, about 3,100 (6.6%) were called active. Only a selection was taken, and actives are over-represented in it overall. Unmarked numbers belong to inactive results. Cut-off read from the data, not from the text of the source: active = inhibition above about 30%; inactive = the rest.

Ubiquitin carboxyl-terminal hydrolase 17-like protein 5 (Homo sapiens), sequence (A8MUK1 whole entry, looked up): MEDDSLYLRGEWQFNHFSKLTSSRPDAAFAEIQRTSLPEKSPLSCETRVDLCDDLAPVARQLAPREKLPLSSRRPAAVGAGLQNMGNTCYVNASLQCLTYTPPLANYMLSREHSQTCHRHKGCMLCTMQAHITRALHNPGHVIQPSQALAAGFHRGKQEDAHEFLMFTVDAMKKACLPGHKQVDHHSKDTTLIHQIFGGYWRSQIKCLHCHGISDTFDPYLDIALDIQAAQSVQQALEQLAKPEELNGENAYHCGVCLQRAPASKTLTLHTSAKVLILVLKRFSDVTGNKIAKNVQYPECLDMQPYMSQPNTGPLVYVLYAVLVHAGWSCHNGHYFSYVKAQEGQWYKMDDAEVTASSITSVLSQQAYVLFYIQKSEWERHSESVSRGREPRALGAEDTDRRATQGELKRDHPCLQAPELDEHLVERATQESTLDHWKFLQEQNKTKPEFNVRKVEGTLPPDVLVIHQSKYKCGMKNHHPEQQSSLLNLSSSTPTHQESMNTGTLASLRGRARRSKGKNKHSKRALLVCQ

This assay addresses Ubiquitin carboxyl-terminal hydrolase 17-like protein 5 (Homo sapiens) (UniProt A8MUK1). The assay can be described thus: inhibitors of human USP17 deubiquitinase (AID 1645855). To be noted: purified USP17, Ub-rhodamine cleavage fluorescence, 3 h; at 50 µM; active compounds read high.
In the case of `COC(=O)c1ccc(C(=O)NCC2(O)CCc3ccccc32)cc1` (stereo not drawn), the inhibition (in general, the change of the read-out against control, counted positive when it falls) was -0.0822%.

Turning to `Cc1cc(-c2cncnc2-c2ccc(CNC(=O)Cc3ccccc3C)cc2)on1`, the inhibition was 18.8%.

As to `O=C(NCCc1ccc(F)cc1)N1CC[C@@H]2CN(Cc3ccncc3)S(=O)(=O)[C@@H]2CC1`, the inhibition was -15.9%.

As to `COc1ccc(NC(=O)c2cc(=O)[nH]c3ccccc23)cc1S(=O)(=O)N1CCOCC1`, the inhibition was -3.19%.

With `O=c1c2ccccc2n(Cc2ccccc2Cl)c(=O)n1Cc1ccco1`, the inhibition is -8.56%.

For the compound `O=C(Nc1c(C(=O)N2CCOCC2)oc2ccccc12)c1ccccc1F`, the inhibition was -1.41%.

For `C=C(NC(=O)C(=C)NC(=O)c1csc(C2=N[C@@H]3c4csc(n4)[C@H]4NC(=O)c5csc(n5)[C@H]([C@](C)(O)[C@@H](C)O)NC(=O)C5CSC(=N5)/C(=C/C)NC(=O)C([C@@H](C)O)NC(=O)c5csc(n5)[C@]3(CC2)NC(=O)[C@H](C)NC(=O)C(=C)NC(=O)[C@H](C)NC(=O)C([C@@H](C)CC)NC2C=Cc3c(C(C)O)cc(nc3[C@H]2O)C(=O)OC4C)n1)C(N)=O` (stereo partly drawn), the inhibition was 53.2% (active).

On to `Cc1cccc(NC(=O)Cn2c(C)ncc(C(=O)NC3CCCC3)c2=O)c1C`, for which the inhibition was 2.77%.

As to `COc1ccc(Cl)cc1NC(C)c1nc2sc(C)c(C)c2c(=O)[nH]1` (stereo not drawn), the inhibition is -21.9%.

`CC(CCc1ccccc1)NC(=O)/C=C/c1cccc([N+](=O)[O-])c1` (stereo not drawn): the inhibition was 6.91%.

Regarding `COc1cccc(N2CCCN(C(=O)c3ccc4nc(C)[nH]c4c3)CC2)c1`, the inhibition was -10.9%.

Take `Cc1nc2c(c(C)c1CCC(=O)Nc1ccccc1F)c(=O)n(C)c(=O)n2C`: the inhibition was -0.603%.

For `Cc1cccc(-n2cc(-c3ccccc3)c3c(N(C)C)ncnc32)c1`, the inhibition was 2.77%.

For `COc1ccc(CC(=O)Nc2ccc3c(c2)CCC3)cc1S(=O)(=O)N1CCOCC1`, the inhibition was -13.3%.

On to `C=C1CCC2[C@](C)(CCC[C@]2(C)C(=O)OC)[C@H]1CCc1ccoc1C[N+](C)(C)Cc1ccccc1` (stereo partly drawn), for which the inhibition was 31.1% (active).

For `CN(C(=O)c1ccc(S(=O)(=O)N2CCOCC2)cc1)c1nnc(C23CC4CC(CC(C4)C2)C3)s1`, the inhibition was 5.76%.

As for `O=C1NC2(CCN(C(=O)Cc3ccccc3)CC2)Nc2cc(Cl)ccc21`, the inhibition is -2.47%.

As for `COc1ccc(N(Cc2cc(=O)[nH]c3ccccc23)C(=O)c2ccc(Cl)cc2)cc1`, the inhibition is 39.6% (active).

In the case of `O=C(c1cccnc1)N1CCN(c2cc(-c3ccccc3)[nH]n2)CC1`, the inhibition is -26.3%.

`c1ccc(-c2ccc(NCc3ccc4c(c3)OCO4)nn2)cc1`: the inhibition was 71.6% (active).

With `CCOC(=O)C1(Cc2cc(-c3ccccc3F)no2)CCN(CC)CC1`, the inhibition is -12.6%.

Regarding `CN1CC(c2ncn[nH]2)c2cc(C(=O)NCc3ccccc3)ccc21` (stereo not drawn), the inhibition is -5%.

`Cc1cc(=O)oc2c(C)c(OC(C)C(=O)NCc3ccncc3)ccc12` (stereo not drawn): the inhibition was -11.3%.

`O=C(Cn1cnc2c(sc3ccccc32)c1=O)Nc1ccc2c(c1)OCCO2`: the inhibition is 23.3%.

`CCOC(=O)c1c(S(=O)(=O)NCC(=O)Nc2ccc(C)cc2)c(C)n(C)c1C`: the inhibition was -20.2%.

On to `CCc1cc(=O)n(CC(=O)NCc2ccccc2)c(N2CCOCC2)n1`, for which the inhibition was -0.113%.

In the case of `COc1cccc([C@@H]2C[C@]3(C)NC(=O)CCCC[C@@H]3N2C(=O)c2cnn(C)c2)c1`, the inhibition is -8.06%.

For `Cc1cc(N2CCOCC2)nc2ccc(NC(=O)CCC(=O)N3CCN(c4ccccn4)CC3)cc12`, the inhibition was -15.4%.

Take `CNC(=O)c1cc(-c2ccccc2)c(N2CCOCC2)s1`: the inhibition is 2.58%.

`CC(=O)O[C@H]1CC[C@]2(C)[C@H]3Cc4c(cc(-c5cccnc5)oc4=O)O[C@]3(C)CC[C@H]2C1(C)C`: the inhibition was 1.11%.

For `Cc1ccc(S(=O)(=O)CC(=O)Nc2sc(C)c(C)c2C(N)=O)cc1`, the inhibition is -27.2%.

`CC(=O)Nc1ccc2c(c1)nc(CCN1CCCC1)n2C`: the inhibition was -8.68%.

`Cc1cnc(N2CC[C@@H]3[C@@H](CO[C@@H]3CNS(C)(=O)=O)C2)nc1`: the inhibition is -4.98%.

As to `Cc1ccccc1CNC(=O)c1sc2ncnc(N3CCCC3)c2c1C`, the inhibition is -0.361%.

Consider `CCOc1ccccc1NC(=O)Nc1cc(-c2nc3ccccc3o2)ccc1OC`, for which the inhibition is 57.1% (active).

With `Cc1c(CC(=O)NCC(=O)O)c(=O)oc2c(C)c(O)ccc12`, the inhibition is -3.52%.

Consider `CC(C)Cc1cc(-c2nn3c(-c4ccccc4Cl)nnc3s2)n[nH]1`, for which the inhibition was 42.6% (active).

Take `COc1ccc(-c2noc(-c3cc4c(COC(C)=O)cnc(C)c4oc3=O)n2)cc1`: the inhibition is -158%.

With `COc1cccc(NS(=O)(=O)c2ccc(-c3coc(C)n3)cc2)c1`, the inhibition was 0.103%.

In the case of `CCc1ccc(-n2c(=O)c3ccccc3n(CC(=O)NCCC3=CCCCC3)c2=O)cc1`, the inhibition was 64.3% (active).

Turning to `CC(=O)O[C@H]1C[C@@]23COC(=O)/C=C(\C)CCOC(=O)/C=C/C=C\C(=O)O[C@@H]4C[C@@H](O[C@@H]2C=C1C)[C@@]1(CO1)[C@]43C`, the inhibition was -0.539%.

Regarding `CC(OC(=O)c1cn(-c2ccccc2)nc1-c1cccnc1)C(=O)Nc1cccc(S(=O)(=O)N(C)C)c1` (stereo not drawn), the inhibition is 41.1% (active).

For `O=C(Cn1cccc1C(=O)c1ccccc1)NC1CCN(Cc2ccccc2)CC1`, the inhibition is -2.81%.

Consider `O=C(Cc1ccccc1)Nc1ccc(-c2nc3cnccc3o2)c(O)c1`, for which the inhibition was 63.3% (active).

For the compound `Clc1ccccc1SCc1nc2ccccc2[nH]1`, the inhibition was 6.98%.

Turning to `Cc1noc2nc(C3CC3)cc(C(=O)Nc3nc4ccccc4s3)c12`, the inhibition is -4.21%.

On to `Cc1ocnc1C(=O)N[C@@H]1C[C@@H](Oc2ccccc2)[C@H](O)[C@H]1N1CCOCC1`, for which the inhibition was 9.29%.

In the case of `COc1cc(CNc2nn[nH]n2)ccc1OCc1ccc(C)cc1`, the inhibition is 5.1%.

Turning to `COc1ccccc1C(=O)Nc1cccc(Oc2ccccc2)c1`, the inhibition was 12.6%.

For the compound `CCc1nc2ccc(C(=O)Nc3nc(-c4ccc5c(c4)CCN5C(=O)c4ccc(C)cc4)c(C)s3)cc2nc1CC`, the inhibition is -24.7%.

For `CC1=C(C(=O)Nc2ccccc2)C(c2cccnc2)n2nc(CCCO)nc2N1` (stereo not drawn), the inhibition was -9.97%.

As to `CC(=O)CSc1nnc(-c2ccccc2Br)o1`, the inhibition was 2.6%.

As to `O=C(Nc1ccc(-c2nc3cccnc3s2)cc1)C(c1ccccc1)c1ccccc1`, the inhibition was -146%.
